In PubChem BioAssay (NCATS):
Records with an inconclusive call do not appear. A number with no mark means an inactive call. Calls of active or inactive are those of the source. Calls follow the shape of the dose curve; as a rule, active = well fitted inhibition curve with a large enough effect; inconclusive = small, poorly fitted or top-dose-only effect; inactive = no such curve, though single readings can be large or run the other way.

Assay: qHTS assay for measurement of the activity of small molecule inhibitors on Zika virus induced Caspase-3 activity in human iPSC derived neural progenitor cells (hNPCs) (AID 1224857); also: % of control where 0% means no effect; nearly all actives have a fitted effect of over 65% in size
Conditions: hNPCs ZIKV-induced caspase-3/7, Caspase-Glo luminescence, 6 h; series mostly up to 45.7 µM; activity change, negative = inhibition: at the top concentration
Procedure, shortened: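 hNPCs seeded 350 cells/well, cultured 16–20 h; compounds added 1 h before ZIKV (2 FFU/cell), 37 C 6 h. Caspase-Glo 3/7 luminescence after 30 min RT; % inhibition from induction scaled to uninfected (0%) and infected (100%) wells.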

| Structure (SMILES) | activity change, negative = inhibition | Potency |
| --- | --- | --- |
| C[C@@H]1[C@@H](C(=O)C[C@H]2O[C@@H]3O[C@]4(C)CC[C@@H]5[C@H](C)CC[C@@H]([C@H]2C)[C@@]35OO4)O[C@@H]2O[C@]3(C)CC[C@H]4[C@H](C)CC[C@@H]1[C@@]24OO3 | 5.26% | – |
| CC(C)CC(N(C)C)C1(c2ccc(Cl)cc2)CCC1 (configuration not stated) | – | inactive |
| Cn1c(CCCC(=O)O)nc2cc(N(CCCl)CCCl)ccc21 | – | inactive |
| C=C1C[C@@H]2[C@H](CC[C@]3(C)C(=O)CC[C@@H]23)[C@@]2(C)C=CC(=O)C=C12 | 2.99% | – |
| CN1CCN(C(=O)O[C@H]2c3nccnc3C(=O)N2c2ccc(Cl)cn2)CC1 | – | inactive |
| C[C@@H]1[C@@H](CC(C[C@H]2O[C@@H]3O[C@]4(C)CC[C@@H]5[C@H](C)CC[C@@H]([C@H]2C)[C@@]35OO4)C[S+](=O)([O-])c2ccc(COC(=O)N(C)C)cc2)O[C@@H]2O[C@]3(C)CC[C@H]4[C@H](C)CC[C@@H]1[C@@]24OO3 (some centres not stated) | 11.2% | – |
| Cc1sc2c(c1C)C(c1ccc(Cl)cc1)=N[C@@H](CC(=O)OC(C)(C)C)c1nnc(C)n1-2 | 31.5% | – |
| CCC(C(N)=O)N1CCCC1=O (configuration not stated) | -3.84% | – |
| CN(C)CCN(C)CCc1ccc(Cl)c(Cl)c1 | 15.4% | – |
| CO[C@]12CC[C@@]3(C[C@@H]1[C@](C)(O)C(C)(C)C)[C@@H]1Cc4ccc(O)c5c4[C@@]3(CCN1CC1CC1)[C@H]2O5 | -5.22% [at 92.8 µM] | – |
| CCN(C(C)=O)c1cccc(-c2ccnc3c(C#N)cnn23)c1 | -3.39% | – |
| O=c1[nH]c2ccccc2n1C1CCN(CCCC(c2ccc(F)cc2)c2ccc(F)cc2)CC1 | – | inactive |
